Assay outcomes (PubChem)
TDP1 cell CPT = DT40-hTDP1 cell growth loss with CPT. chicken DT40 Tdp1-/-;hTDP1 cells + 20 nM CPT, ATP luminescence, 48 h. Potency, µM (titrated, usually from 46.2 µM), hits mostly inhibitors. hit rate 12% among 420,000; further: nearly all actives have a fitted effect of over 55% in size
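Chicken DT40 Tdp1-/- cells complemented with human TDP1, 400 cells/well, exposed to compounds plus 20 nM camptothecin for at least 48 h at 37 C; viability read as ATP content by CellTiter-Glo luminescence.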
KB-3-1 tox = KB-3-1 parental cell cytotoxicity; AID 1347075; KB-3-1 viability, CellTiter-Glo ATP luminescence, 72 h; hit rate 1.4% among 400,000; Potency, µM (series often up to 46.1 µM), usual class: cytotoxic; further: nearly all actives have a fitted effect of over 60% in size
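Cells are dispensed, compounds pinned in, plates held at 37 °C for 72 h, then CellTiter-Glo is added and luminescence read after 10 minutes. Cell line: parental KB-3-1 in phenol-red-free DMEM, 10% FBS.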
DT40 TDP1 no CPT = qHTS for Inhibitors of human tyrosyl-DNA phosphodiesterase 1 (TDP1): qHTS in cells in absence of CPT; DT40 Tdp1-/- hTDP1 cells, no CPT, ATP luminescence, 48 h; Potency, µM (highest dose often 46.2 µM), hits mostly inhibitors; hit rate 15% among 420,000; further: nearly all actives have a fitted effect of over 55% in size
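Seeded 400 DT40-hTDP1 cells/well (vehicle DMSO, no 20 nM CPT); pinned compounds; ≥48 hr at 37 °C; CellTiter-Glo luminescence as viability measure.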
KB-V1 cytotox = kills drug-selected multidrug resistant KB-V1 cells. KB-V1 MDR cells viability, CellTiter-Glo, 72 h. Potency, µM (series often up to 46.1 µM), hits mostly cytotoxic. AID 1347076. hit rate 3.4% among 400,000; further: nearly all actives have a fitted effect of over 60% in size
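Drug-selected KB-V1 cells, grown in DMEM lacking phenol red with 10% FBS, receive compound titrations; after three days at 37 degrees C, surviving cell ATP is quantified by CellTiter-Glo luminescence and responses normalized and curve-fitted.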
HT1080 IDH1KD tx = kills HT-1080 cells with IDH1 knockdown; HT-1080 IDH1 knockdown viability, ATP luminescence, 48 h; Potency, µM (titrated, usually from 46.1 µM), actives largely listed as cytotoxic; hit rate 2% among 360,000
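CellTiter-Glo luminescence after 48 h compound exposure at 37 degrees C of IDH1-knockdown HT-1080 cells in 5% FBS RPMI. %Activity scaled between DMSO wells and cell-free media wells, with curves fitted and assigned curve classes.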
HT1080-NT tox = kills 2HG-producing HT-1080-NT fibrosarcoma cells. Potency, µM (series often up to 46.1 µM), actives largely listed as cytotoxic. HT-1080-NT fibrosarcoma viability, CellTiter-Glo ATP luminescence, 48 h. AID 686970. hit rate 1.6% among 360,000;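 further: NT is the 2HG producing partner of a matched IDH1 knockdown line; nearly all actives have a fitted effect of over 55% in size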
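Luminescent CellTiter-Glo readout after 48 hours of compound exposure at 37 degrees C defined viability of HT-1080-NT cells. Activity was normalized to DMSO wells and cell-free media wells; concentration-response curves were fitted and assigned curve classes.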
Numbers stand for hits; n = inactive; u = inconclusive; x = no result given. Sampled rows, rich in hits. Any-hit rate of the full collection: about 19%. The call rests on the fitted dose curve; in most records, active means well fitted curve in the direction sought with a large enough effect; inconclusive means small, poorly fitted or top-dose-only effect, or another doubt; inactive means no such curve, though single readings can be large; an effect the other way counts as inactive or inconclusive.

SMILES	TDP1 cell CPT	KB-3-1 tox	DT40 TDP1 no CPT	KB-V1 cytotox	HT1080 IDH1KD tx	HT1080-NT tox
c1cncc(CNc2ncnc3ccc(-c4cccnc4)cc23)c1	0.0065µM	n	12µM	n	x	x
Cc1cccc(C)c1NC(=O)C1C(c2ccccc2)=Nc2ccccc2N1C(=O)c1cnccn1 (configuration not stated)	n	n	u	n	n	n
O=C(NCc1ccncc1)C(=O)NCC1OCCN1S(=O)(=O)c1ccccc1 (configuration not stated)	n	n	n	n	n	n
COc1ccc(C)cc1NC(=O)c1cc(S(=O)(=O)NC2CCCCCC2)ccc1F	u	n	u	n	x	x
CCOC(=O)C(=O)Nc1nnc2n1CCS2	n	x	n	x	x	x
Cc1ccc(C(=O)N/N=C\c2sccc2C)cn1	n	n	n	u	n	n
CCN1C[C@@H]2[C@@H]3C(=O)N(C)C(=O)[C@@H]3[C@](C)(C1=O)N2C(=O)c1ccc(C)cc1	n	u	n	u	n	n
CCN(CC)c1ccc(CN(C(=O)c2cc(=O)c3ccccc3o2)C2CCS(=O)(=O)C2)cc1 (configuration not stated)	16µM	n	u	n	x	x
O=C(Nc1ccccc1)C(=O)Nc1ccccn1	n	n	n	u	n	n
COc1ccccc1CNC(=O)CCCNC(=O)c1ccc(Cl)cc1	n	n	n	n	n	n
CCCCc1c(O)nc(SCC(=O)c2ccccc2)[nH]c1=O	u	n	u	n	u	n
Cc1c(C(N)=O)nnn1-c1ccc(Br)cc1	n	n	n	n	x	x
O=C(Nc1ccncc1)c1ccc(Cl)c(Cl)c1	n	n	12µM	n	n	n
CN1CCCc2cc(/C=C/c3ccnc4ccccc34)ccc21	11µM	u	14µM	u	x	x
COc1ccc(CC(=O)NC2CCN(CC(=O)N3CCCc4ccccc43)CC2)cc1OC	n	n	3.66µM	n	n	n
COc1ccccc1Nc1nn2c(=O)c3ccc(C(=O)NCCC4=CCCCC4)cc3nc2s1	1.5µM	u	3.3µM	u	x	x
NS(=O)(=O)c1ccc(CNC(=O)CNC(=O)c2ccc(Br)o2)cc1	n	n	n	n	n	n
O=C(Cc1ccc(Cl)cc1)Nc1ccccc1Sc1ccccc1	u	u	u	23µM	n	n
O=C(CSc1nc(O)c(Cc2ccccc2)c(=O)[nH]1)c1ccccc1	u	u	2.06µM	n	n	n
Cc1ccc(Cl)cc1N1CCN(C(=O)c2cn(C)c3ccc(S(=O)(=O)N4CCC(C)CC4)cc3c2=O)CC1	n	n	n	n	x	x
COc1cc(NC(=O)CN(C)Cc2cccc(F)c2)c(C)cc1[N+](=O)[O-]	u	u	20.6µM	u	n	n
CCC[C@H]1CN(c2ccccc2)C(=O)[C@@H]1CC(=O)Nc1ccc(OC)cc1	u	n	u	n	n	n
Cc1ccc(Nc2c(-c3cccs3)nc3nc(C)cc(C)n23)cc1	23µM	n	u	n	x	x
CN(C)CCN1C(=O)c2cccc3cc([N+](=O)[O-])cc(c23)C1=O	0.21µM	8.2µM	0.26µM	2.6µM	13µM	10µM
Cc1csc(N2CCCC2c2nc3cc(Cl)c(N4CCCCC4)cc3n2CCOCCO)n1 (configuration not stated)	u	n	n	n	n	n
SMILES	TDP1 cell CPT	KB-3-1 tox	DT40 TDP1 no CPT	KB-V1 cytotox	HT1080 IDH1KD tx	HT1080-NT tox
Cn1cncc1C#Cc1c(-c2ccc(S(C)(=O)=O)cc2)sc2ccccc12	13µM	n	12µM	n	n	n
COc1cccc(NC(=O)C(C)n2c(=O)cc(C(F)(F)F)c3c(C)nn(C)c32)c1 (configuration not stated)	16µM	n	18µM	n	x	x
COc1ccc(C(=O)Nc2c(N)nc(SCC(=O)NCC3CCCO3)[nH]c2=O)cc1 (configuration not stated)	n	n	n	n	n	n
Cc1ccc(S(=O)(=O)NCCCNC(=O)c2ccccc2)cc1	n	n	n	18µM	n	n
CCOC(=O)c1ccccc1NC(=O)c1c(C)oc2ncnc(N3CCOCC3)c12	u	x	21µM	x	x	x
COc1ccc(NS(=O)(=O)c2ccc(-c3cnc(C4CC4)o3)cc2)cc1Cl	0.65µM	u	1.5µM	n	x	x
O=C1C(c2cccc(Br)c2)N(CCc2ccccc2)C(=O)CN1C1CCCCC1 (configuration not stated)	n	x	n	x	x	x
C[C@@H]1CC[C@H](O)/C=C/C(=O)O[C@H](C)CC[C@H](O)/C=C/C(=O)O1	5.17µM	u	5.17µM	n	n	n
CC1CCCCN1C(=O)c1cc(-c2ccc(Cl)c(Cl)c2)on1 (configuration not stated)	n	n	u	18µM	n	n
Cc1ccc(F)cc1C(=O)N1CCOCC1c1cc(C(=O)NCc2ccccc2)no1 (configuration not stated)	n	n	n	n	n	n
Cc1ccc(C2C3=C(CCCC3=O)N=C3c4ccccc4C(=O)C32)cc1 (configuration not stated)	n	n	u	n	u	n
Cc1c(Cl)cccc1NC(=O)CNC(=O)CCCc1nc2ccccc2c(=O)[nH]1	n	n	n	n	n	n
NC(=O)c1ccccc1NC(=O)CSc1nc2ccccc2c(=O)[nH]1	u	x	n	x	u	13µM
CCCNc1c(N)n(-c2ccccc2)c(=O)[nH]c1=O	u	n	16.4µM	n	n	n
CCn1cc(C(=O)NCc2ccc(C)cc2)c(=O)c2cc(S(=O)(=O)N(C)C3CCCCC3)ccc21	u	n	u	n	x	x
Cn1c(=O)[nH]c(=O)c2c1nc(Br)n2CCSc1ncccn1	n	n	n	u	n	n
COc1ccc2c(c1)c(=O)c(S(=O)(=O)c1ccc(F)cc1)cn2Cc1ccccc1Cl	0.26µM	n	0.23µM	n	x	x
COCc1cc(C)nc(OCC(=O)N/N=C/c2ccccc2O)c1C#N	u	n	u	n	18.4µM	u
COc1ccc(C2/C=C\CC(NS(=O)(=O)c3ccc(C)cc3)CC(=O)N2Cc2ccccc2F)cc1 (configuration not stated)	23µM	u	u	n	n	n
Cc1cnc(CNc2ncnc3ccc(-c4ccoc4)cc23)cn1	u	x	n	x	x	x
O=C(NCCc1ccccc1)c1ccc(S(=O)(=O)N2CCCC2)cc1	n	n	n	u	n	n
COc1ccc(OCCSc2nnc(CC(=O)Nc3cccc(Cl)c3Cl)n2C)cc1	n	n	n	u	n	n
COc1cc2oc3ccc(C#Cc4ccccn4)cc3c(=O)c2cc1OC	u	n	23.1µM	u	n	n
CCN(CC)CC1CCCCN1CC(=O)N1c2ccccc2C(=O)Nc2cccnc21 (configuration not stated)	n	x	n	x	x	x
CCOC(=O)[C@]12CCCC=C1N(CCC1=CCCCC1)C(=O)[C@H](CC(=O)N1CCN(C(=O)C3CC3)CC1)C2	u	n	u	n	n	n
CC(C)C(NS(=O)(=O)c1cccc2nsnc12)C(=O)N1CCc2ccccc2C1 (configuration not stated)	n	n	n	18µM	n	n
